Records with an inconclusive call do not appear. A call without a number means that no potency is given here. Activity calls are given as the source filed them. The call rests on the fitted dose curve; in most records, active means well fitted inhibition curve with a large enough effect; inconclusive means small, poorly fitted or top-dose-only effect; inactive means flat fitted curve, though single readings scatter.
Potency means the concentration at half of the fitted maximal effect.

This experiment in a line: CHOP2 Reporter Counterscreen Assay for Inhibitors of Ubiquitin-specific Protease USP2a.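 Further: activated enterokinase alone at 50 pM in a cell-free format rather than USP2a or CHOP2; nearly all actives have a fitted effect of over 55% in size.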 Particulars: purified enterokinase, fluorogenic substrate, 485/531 nm; series mostly up to 38.3 µM. In a few lines: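 Cell-free counterscreen with pre-activated enterokinase alone (50 pM final) in 20mM Tris-HCl pH 8.0, 2mM CaCl2, 2mM beta-mercaptoethanol, 0.05% CHAPS; compound preincubation 30 min RT, reporter substrate 25nM final, fluorescence read after 10 min (Ex 485/Em 531).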
Background: The purpose of a counterscreen is to sort out artefacts and off-target activity.
Turning to `O=C(CC1Oc2ccccc2NC1=O)NCc1ccc(Cl)cc1` (stereo not given), the Potency result is “inactive”.
As to `C#CCOCCOCCOCCNc1nc(N2CCN(C(=O)CCCCCCCCCCNC(=O)[C@@H](CCC(=O)O)n3cc(CCCCCN)nn3)CC2)nc(N2CCN(C(=O)CCCCCCCCCCNC(=O)[C@H]([C@@H](C)CC)n3cc(CCCCCN)nn3)CC2)n1`, the Potency was 5.01 µM (active).
Take `C#CCOCCOCCOCCNc1nc(N2CCN(C(=O)CCCCCCCCCCNC(=O)Cn3cc(CCCCCN)nn3)CC2)nc(N2CCN(C(=O)CCCCCCCCCCNC(=O)Cn3cc(CCCCCN)nn3)CC2)n1`: the Potency is 10 µM (active).
Take `Cc1sc2nc(CN3CCN(c4ccc(O)cc4)CC3)[nH]c(=O)c2c1C`: the Potency entry was “inactive”.
In the case of `CCCC(c1nnnn1Cc1ccc(OC)cc1)N1CCC(C(N)=O)CC1` (stereo not given), the Potency entry is “inactive”.
For `CCN1C(=O)C(NC(C)=O)c2cc(OC)ccc21` (stereo not given) the value was “inactive”; for `COc1ccc(-c2nc(Cn3c(SCc4ccc(F)cc4)nc4ccncc43)c(C)o2)cc1OC`, “inactive”.
For the molecule `COc1ccc(OCC(=O)Nc2ccccc2OC)cc1`, the Potency result was “inactive”.
Consider `O=[N+]([O-])c1c(NCCO)cc(N2CCN(Cc3ccc4c(c3)OCO4)CC2)c2nonc12`, for which the Potency result is “inactive”.
For `CCCNC(=O)NCc1ccc(N2CCCC2=O)cc1`, the Potency entry is “inactive”.
Consider `CN(C)C=Nc1ncc2c3ccccc3n(CCN(C)C)c2c1C#N`, for which the Potency entry is “inactive”.
As for `O=C(CSc1ncn[nH]1)Nc1ccc(Br)cc1F`, the Potency entry is “inactive”.
As for `O=C(Nn1c(SCc2ccc([N+](=O)[O-])cc2)nc2ccccc2c1=O)c1ccc(F)cc1`, the Potency result was “inactive”.
For `CCOC(=O)COc1ccccc1/C=N/O`, the Potency result was “inactive”.
In the case of `NC(=O)C[C@@H]1N[C@]2(C(=O)Nc3ccccc32)[C@@H]2C(=O)N(c3cc(C(F)(F)F)ccc3Cl)C(=O)[C@H]12`, the Potency result was “inactive”.
The entry for `CCn1nnnc1SCC(=O)Nc1cccc(C)n1` is “inactive”; for `c1ccc(Nc2c3c(nc4ncnn24)CCC3)cc1` it is “inactive”.
Regarding `Cc1ccc2nc(NCCCNC(=O)c3cnccn3)c(C#N)cc2c1`, the Potency result is “inactive”.
In the case of `CCOc1ccc(C=NNc2ccc(S(=O)(=O)Nc3ccccc3C(=O)O)cc2[N+](=O)[O-])cc1`, the Potency is 11.2 µM (active).
With `O=C(CNC(=O)c1ccco1)Nc1ccc(S(=O)(=O)N2CCCC2)cc1`, the Potency entry was “inactive”.
`O=S(=O)(c1ccccc1)N(CC1CO1)c1cc(Cl)ccc1Cl` (stereo not given): the Potency result was “inactive”.
Take `CCCCCCCCCCC[N+](C)(C)CC/C=C1/c2ccccc2Sc2ccc(Cl)cc21`: the Potency is 11.2 µM (active).
For `COc1ccc(CC(=O)c2ccccc2C(=O)O)cc1` the value was “inactive”; for `CCCCC(CC)CN=C(N)NC(N)=NCCCCCCN=C(N)NC(N)=NCC(CC)CCCC` (stereo not given), 5.62 µM (active).
Regarding `COc1cccc(NC(=O)c2ccccc2-c2nc(-c3cccc(C)c3)no2)c1`, the Potency entry was “inactive”.
As to `C(=N\N(c1ccccc1)c1ccccc1)/c1ccccn1`, the Potency result is “inactive”.
For `COc1cc(/C=C(/C(=O)c2cccs2)c2nc3ccccc3[nH]2)ccc1O`, the Potency entry is “inactive”.
For the molecule `O=C(Nc1ccc(S(=O)(=O)Nc2ncccn2)cc1)c1ccc(S(=O)(=O)N2CCCC2)cc1`, the Potency entry is “inactive”.
`Cc1c(NC(=O)C2CCCN2S(=O)(=O)c2ccc(Cl)cc2)c(=O)n(-c2ccccc2)n1C` (stereo not given): the Potency entry is “inactive”.
Turning to `CC(=O)c1ccc2c(c1)C1C=CCC1C(C(=O)O)N2` (stereo not given), the Potency is 11.2 µM (active).
Take `CCOc1ccc2nc(NC(=O)Nc3ccccc3)sc2c1`: the Potency entry is “inactive”.
Take `CC(OC(=O)CN(C)S(=O)(=O)c1ccc(Cl)cc1)C(=O)Nc1ccc(N2CCOCC2)cc1` (stereo not given): the Potency result was “inactive”.
With `O=C(Cn1cnc2sc(-c3ccccc3)cc2c1=O)NCc1ccco1`, the Potency is 10 µM (active).
Turning to `CC1(C)CC(=O)C2=C(C1)N(Cc1ccco1)C(=O)NC2(C(F)(F)F)C(F)(F)F`, the Potency entry was “inactive”.
On to `Cc1ccc2c(c1)c1c3n2CCN(C(=O)Cn2c(-c4ccccc4)noc2=O)C3CCC1` (stereo not given), for which the Potency entry is “inactive”.
Consider `Cc1cc(C(=O)Nc2ccccc2N2CCOCC2)c2ccccc2n1`, for which the Potency result was “inactive”.
Regarding `CCOc1cc(/C=C/c2nc3cc(C)c(C)cc3s2)ccc1OCC(=O)N1CCOCC1`, the Potency result was “inactive”.
In the case of `Cc1ccc(NC(=O)c2cc(-c3ccco3)nc3ccccc23)cc1S(=O)(=O)N1CCOCC1`, the Potency is 7.08 µM (active).
For the molecule `CC(OC(=O)c1nsc(Cl)c1Cl)C(=O)NCc1ccco1` (stereo not given), the Potency entry is “inactive”.
`CNc1sc(C(=O)c2ccc(F)cc2)c(N)c1-c1nc2ccccc2s1`: the Potency result was “inactive”.

The values above are taken from PubChem BioAssay AID493169 (National Center for Advancing Translational Sciences (NCATS), 2011).
